From PubChem BioAssay
KB-3-1 cytotox = KB-3-1 parental cell cytotoxicity; Potency, µM (top dose mostly 46.1 µM), actives largely listed as cytotoxic; AID 1347075; KB-3-1 viability, CellTiter-Glo ATP luminescence, 72 h; actives 1.4% (n = 400,000); further: on the % scale 0 is the no-effect control and ±100 the full control effect; nearly all actives have a fitted effect of over 60% in size
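Cytotoxicity measured as CellTiter-Glo luminescence after 72 h at 37 C. Compound titrations were pinned onto drug-naive KB-3-1 parental adenocarcinoma cells grown in DMEM with 10% FBS, and normalized data fitted to concentration-response curves.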
S2 tox = reduces viability in counter-screen for ATXN expression inhibitors. Potency, µM (titrated, usually from 56.7 µM), actives largely listed as cytotoxic. S2 cells (HEK-293 line with an ATXN2-luciferase reporter) viability, CellTiter-Fluor protease fluorescence, 24 h. actives 0.49% (n = 400,000); further: nearly all actives have a fitted effect of over 40% in size
HT1080 IDH1KD tx = HT-1080 IDH1 knockdown cell toxicity (counter line) | HT-1080 IDH1 knockdown viability, ATP luminescence, 48 h | Potency, µM (top dose mostly 46.1 µM), inactives show at the highest dose activity, negative = toxicity, most hits filed as cytotoxic | AID 686971 | actives 2% (n = 360,000);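 further: 0% = DMSO wells and -100% = cell-free medium wells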
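Viability of IDH1-knockdown HT-1080 fibrosarcoma cells was assessed by CellTiter-Glo after 48 h at 37 °C with titrated compound; concentration-effect curves were classified by fit quality and response size.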
KB-V1 MDR tox = kills drug-selected multidrug resistant KB-V1 cells; Potency, µM (doses to about 46.1 µM), most hits filed as cytotoxic; actives 3.4% (n = 400,000); KB-V1 MDR cells viability, CellTiter-Glo, 72 h; further: on the % scale 0 is the no-effect control and ±100 the full control effect; nearly all actives have a fitted effect of over 60% in size
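qHTS viability screen in drug-selected KB-V1 MDR cells: 72 h compound treatment at 37 degrees C, ATP luminescence end point.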
HT1080-NT tox = kills 2HG-producing HT-1080-NT fibrosarcoma cells; HT-1080-NT fibrosarcoma viability, CellTiter-Glo ATP luminescence, 48 h; Potency, µM (doses to about 46.1 µM), without a hit: top-dose activity, negative = less viability, most hits filed as cytotoxic; actives 1.6% (n = 360,000);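 further: NT is the 2HG producing partner of a matched IDH1 knockdown line; 0% = DMSO-treated cells and -100% = media-only wells without cells; nearly all actives have a fitted effect of over 55% in size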
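A 48-hour cytotoxicity screen used HT-1080-NT cells plated 2 hours before compound delivery. ATP-based CellTiter-Glo luminescence measured viability, normalized to DMSO and no-cell controls.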
ATXN2 expr inh = ATXN2 expression inhibition; actives 0.72% (n = 360,000); AID 1745845; HEK-293 ATXN2-luciferase reporter, luminescence, 24 h; Potency, µM (highest dose often 57 µM), inactives show top-dose activity change, negative = inhibition, actives largely listed as inhibitors; further: on the % scale 0 is the no-effect control and ±100 the full control effect; nearly all actives have a fitted effect of over 55% in size
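ATXN2-luciferase reporter cells (luciferase flanked by upstream and downstream ATXN2 gene portions) were treated 24 h at 37 °C with compounds at up to 57 uM. SteadyGlo luminescence gave expression; GF-AFC fluorescence gave viability.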
The depositor's hits bear a star; i = inactive; ? = inconclusive; · = no result shown; ! = not active in a repeat; [ ] = another dose, or the depositor's remark. Sampled rows, rich in hits. Any-hit rate of the full collection: about 6.2%. The call rests on the fitted dose curve; in most records, active means well fitted curve in the direction sought with a large enough effect; inconclusive means small, poorly fitted or top-dose-only effect, or another doubt; inactive means no such curve, though single readings can be large; an effect the other way counts as inactive or inconclusive. Potency means the concentration at half of the fitted maximal effect.

SMILES	KB-3-1 cytotox	S2 tox	HT1080 IDH1KD tx	KB-V1 MDR tox	HT1080-NT tox	ATXN2 expr inh
CCOC(=O)[C@H](CCc1ccccc1)N[C@H]1CS[C@H](c2cccs2)CN(CC(=O)O)C1=O	·	i	·	·	·	70%
CC(C)C(c1nnnn1C1CCCC1)N1c2ccccc2CC1C (centres undefined)	i	i	-27%	15µM*	-26%	-6%
Cc1ccc(-c2csc(C(O)(c3ccccc3)C(F)(F)F)n2)cc1C (centres undefined)	i	?	?	i	26µM*	-24%
COc1ccc(NS(=O)(=O)c2cc(OC)ccc2OC)cc1	i	i	-3%	i	7%	2%
COc1ccc(NS(=O)(=O)c2ccc(OC)c(NC(=O)CCC3CCCCC3)c2)cc1	i	i	10%	12µM*	-1%	1%
COc1cccc2c1C(=O)c1c(O)c3c(c(O)c1C2=O)CC(O)(C(C)=O)CC3OC1CC(O)C(O)C(C)O1 (centres undefined)	?	19µM*	23µM*	?	?	?
CC(=O)Nc1cc(C(=O)OC(C(=O)c2ccccc2)c2ccccc2)ccc1C (centres undefined)	i	i	-2%	16µM*	-2%	13%
O=C1/C(=C\c2ccc(Cl)c(Cl)c2)CN(C(=O)CCN2CCOCC2)C/C1=C/c1ccc(Cl)c(Cl)c1	3.7µM*	6.7µM*	5.2µM*	?	5.2µM*	6.7µM*
Cn1nc(C(C)(C)C)cc1NC(=O)Nc1cc(Cl)cc(Cl)c1	i	i	?	i	16µM*	-37%
CC(C)C/C=C1\CCc2c([nH]c3ccccc23)C1=O	i	i	18%	i	2%	46%
CCCCNS(=O)(=O)c1ccc2nc(-c3cccnc3)cc(C(=O)NCCCOC(C)C)c2c1	i	i	·	i	·	12%
O=C(c1cccs1)N1CCCc2cc(NS(=O)(=O)c3ccc(F)cc3)ccc21	i	?	·	i	·	-19%
CC(=O)N1C=CN(C(C)=O)C(c2cn(C)c3ccccc23)C1c1cn(C)c2ccccc12 (centres undefined)	?	i	-6%[9.24 µM]	23µM*	-23%	-6%
Cc1ccc(S(=O)(=O)c2cn(CC(=O)Nc3ccc4c(c3)OCO4)c3ccccc3c2=O)cc1C	?	i	·	i	·	4%
Cc1sc2ncn(CC(=O)N3CCN(c4ccc(F)cc4)CC3)c(=O)c2c1S(=O)(=O)N1CCCCC1	i	i	·	i	·	-2%
CCc1ccccc1NC(=O)c1ccc2c(O)c(S(=O)(=O)c3ccccc3)c(=O)[nH]c2c1	i	i	·	i	·	8%
Cc1ncoc1C(=O)N1CCCC(CCC(=O)NCc2ccccc2F)C1 (centres undefined)	?	i	-11%	?	?	14%
COc1cc(OC)nc(C(NC(=O)C2CCN(Cc3ccc(Oc4ccccc4)cc3)CC2)c2ccccc2C)n1 (centres undefined)	i	?	?	i	16µM*	0%
Cc1ccc2c(c1)c1c3n2CCN(C(=O)CN2CCN(C)CC2)C3CCC1 (centres undefined)	?	i	?	21µM*	23µM*	-7%
c1ccc(-c2cn(-c3ccccc3)c3[n+]2CCCS3)cc1	?	i	?	i	?	-5%
CC(=O)N1c2ccc(S(=O)(=O)N3CCCCCC3)cc2CC1C(=O)NCc1cccc(C)c1 (centres undefined)	i	i	·	i	·	0%
O=C(NC1CCCC1)c1ccc(CSCc2ccccc2F)o1	i	i	-12%	15µM*	9%	39%
Cc1cc(C)n2nc(SCc3nnc(-c4ccccc4Br)o3)nc2n1	i	i	4%	13µM*	0%	-3%
Cc1ccc(CNC(=O)CCn2cnc3ccccc3c2=O)cc1	i	i	·	i	·	-4%
CCOc1ccc(NC(=O)Cn2c(=O)n(-c3ccc(C)cc3)c(=O)c3cc(OC)c(OC)cc32)cc1	i	i	·	i	·	7%
COCCCC/C(=N\OCCN)c1ccc(C(F)(F)F)cc1	?	?	18µM*!	?	?	16µM*!
N#Cc1c(N2CCCC2)nc(N)c2c(N)nc(N3CCCC3)cc12	?	i	-26%	0.73µM*	-20%	41%
